# Results reported in PubChem BioAssay AID1159580 (chemical genetic matrix, 2015).
# The campaign covered roughly 5,500 compounds. About 2,000 (36%) were called active. Roughly 18% stayed inconclusive and do not appear here. This is one part of the list. Values without a mark were called inactive. Cut-off read from the data, not from the text of the source: active = normalized growth mostly below about 0.91 (no sharp cut-off); inconclusive = no clear call, values can overlap the other calls; inactive = mostly above about 0.92.
# Experiment: chemical genetic growth profiling, strain panel (AID 1159580);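 note: tested at 20 µM; growth read once vehicle control cultures reached saturation at 30 °C; 1 = growth at the plate median or of vehicle wells; lower values mean less growth of the strain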
# Conditions: growth OD
# [1] = S. cerevisiae deletion strains, locus YNL322C, strain KRE1, stronger effect = lower value
# [2] = S. cerevisiae deletion strains, locus YPL055C, strain LGE1, stronger effect = lower value
# [3] = S. cerevisiae deletion strains, locus YPL241C, strain CIN2, stronger effect = lower value
# [4] = S. cerevisiae deletion strains, locus YDL101C, strain DUN1, stronger effect = lower value
# [5] = S. cerevisiae deletion strains, locus YHR030C, strain SLT2, stronger effect = lower value
smiles,measurement,setting,value
CN(C)C/C=C(/c1ccc(Br)cc1)c1cccnc1,normalized growth,"S. cerevisiae deletion strains, locus YAL040C, strain CLN3, stronger effect = lower value",0.964
same,normalized growth,"S. cerevisiae deletion strains, locus YCL061C, strain MRC1 (second series), stronger effect = lower value",0.999
same,normalized growth,"S. cerevisiae deletion strains, locus YDR363W, strain ESC2, stronger effect = lower value",0.984
same,normalized growth,"S. cerevisiae deletion strains, locus YER002W, strain NOP16, stronger effect = lower value",0.992
same,normalized growth,"S. cerevisiae deletion strains, locus YMR307W, strain GAS1, stronger effect = lower value",1.02
same,normalized growth,"S. cerevisiae deletion strains, locus YNL175C, strain NOP13, stronger effect = lower value",0.975
same,normalized growth,"S. cerevisiae deletion strains, locus YNL197C, strain WHI3, stronger effect = lower value",1
same,normalized growth,"S. cerevisiae deletion strains, locus YNL224C, strain SQS1, stronger effect = lower value",1
same,normalized growth,[1],0.926
same,normalized growth,"S. cerevisiae deletion strains, locus YOR083W, strain WHI5 (second series), stronger effect = lower value",0.994
same,normalized growth,[2],0.997
same,normalized growth,[3],0.998
Brc1ccc(-c2csc(-c3cccnc3)n2)cc1,normalized growth,"S. cerevisiae deletion strains, locus YAR019C, strain CDC15, stronger effect = lower value",0.879 (active)
same,normalized growth,"S. cerevisiae deletion strains, locus YBL105C, strain PKC1, stronger effect = lower value",0.921
same,normalized growth,"S. cerevisiae deletion strains, locus YBR135W, strain CKS1, stronger effect = lower value",0.898
same,normalized growth,"S. cerevisiae deletion strains, locus YBR136W, strain MEC1, stronger effect = lower value",0.913
same,normalized growth,"S. cerevisiae deletion strains, locus YBR160W, strain CDC28, stronger effect = lower value",0.904
same,normalized growth,"S. cerevisiae deletion strains, locus YDL017W, strain CDC7, stronger effect = lower value",0.906
same,normalized growth,"S. cerevisiae deletion strains, locus YDL028C, strain MPS1, stronger effect = lower value",0.916
same,normalized growth,[4],0.887 (active)
same,normalized growth,"S. cerevisiae deletion strains, locus YDL108W, strain KIN28, stronger effect = lower value",0.904
same,normalized growth,"S. cerevisiae deletion strains, locus YDL132W, strain cdc53, stronger effect = lower value",0.854 (active)
same,normalized growth,"S. cerevisiae deletion strains, locus YDL214C, strain PRR2, stronger effect = lower value",0.741
same,normalized growth,"S. cerevisiae deletion strains, locus YDR052C, strain DBF4, stronger effect = lower value",0.894 (active)
same,normalized growth,"S. cerevisiae deletion strains, locus YDR054C, strain cdc34, stronger effect = lower value",0.847 (active)
same,normalized growth,"S. cerevisiae deletion strains, locus YDR226W, strain ADK1, stronger effect = lower value",0.884 (active)
same,normalized growth,"S. cerevisiae deletion strains, locus YDR477W, strain SNF1, stronger effect = lower value",0.624 (active)
same,normalized growth,"S. cerevisiae deletion strains, locus YER123W, strain YCK3, stronger effect = lower value",0.606 (active)
same,normalized growth,"S. cerevisiae deletion strains, locus YER133W, strain GLC7, stronger effect = lower value",0.561 (active)
same,normalized growth,"S. cerevisiae deletion strains, locus YFL009W, strain cdc4, stronger effect = lower value",0.867 (active)
same,normalized growth,"S. cerevisiae deletion strains, locus YFL029C, strain CAK1, stronger effect = lower value",0.872 (active)
same,normalized growth,"S. cerevisiae deletion strains, locus YFR003C, strain YPI1, stronger effect = lower value",0.904
same,normalized growth,"S. cerevisiae deletion strains, locus YFR019W, strain FAB1, stronger effect = lower value",0.677 (active)
same,normalized growth,"S. cerevisiae deletion strains, locus YFR028C, strain CDC14, stronger effect = lower value",0.875 (active)
same,normalized growth,"S. cerevisiae deletion strains, locus YGR040W, strain KSS1, stronger effect = lower value",0.59 (active)
same,normalized growth,"S. cerevisiae deletion strains, locus YGR052W, strain FMP48, stronger effect = lower value",0.704
same,normalized growth,"S. cerevisiae deletion strains, locus YGR092W, strain DBF2, stronger effect = lower value",0.456 (active)
same,normalized growth,[5],0.519 (active)
same,normalized growth,"S. cerevisiae deletion strains, locus YHR079C, strain IRE1, stronger effect = lower value",0.637
same,normalized growth,"S. cerevisiae deletion strains, locus YHR082C, strain KSP1, stronger effect = lower value",0.695
same,normalized growth,"S. cerevisiae deletion strains, locus YHR205W, strain SCH9, stronger effect = lower value",0.643
same,normalized growth,"S. cerevisiae deletion strains, locus YIL147C, strain SLN1, stronger effect = lower value",0.899
same,normalized growth,"S. cerevisiae deletion strains, locus YJL095W, strain BCK1, stronger effect = lower value",0.305 (active)
same,normalized growth,"S. cerevisiae deletion strains, locus YJL128C, strain PBS2, stronger effect = lower value",0.951
same,normalized growth,"S. cerevisiae deletion strains, locus YJL157C, strain FAR1, stronger effect = lower value",0.735
same,normalized growth,"S. cerevisiae deletion strains, locus YJR016C, strain ILV3, stronger effect = lower value",0.878 (active)
same,normalized growth,"S. cerevisiae deletion strains, locus YJR066W, strain TOR1 (second series), stronger effect = lower value",0.603 (active)
same,normalized growth,"S. cerevisiae deletion strains, locus YJR066W, strain TOR1, stronger effect = lower value",0.545
same,normalized growth,"S. cerevisiae deletion strains, locus YKL048C, strain ELM1, stronger effect = lower value",0.835
same,normalized growth,"S. cerevisiae deletion strains, locus YKL067W, strain YNK1, stronger effect = lower value",0.733 (active)
same,normalized growth,"S. cerevisiae deletion strains, locus YKL101W, strain HSL1, stronger effect = lower value",0.784
same,normalized growth,"S. cerevisiae deletion strains, locus YKL193C, strain SDS22, stronger effect = lower value",0.864 (active)
same,normalized growth,"S. cerevisiae deletion strains, locus YKL203C, strain TOR2, stronger effect = lower value",0.506 (active)
same,normalized growth,"S. cerevisiae deletion strains, locus YLR113W, strain HOG1, stronger effect = lower value",0.655 (active)
same,normalized growth,"S. cerevisiae deletion strains, locus YLR133W, strain CKI1, stronger effect = lower value",0.767
same,normalized growth,"S. cerevisiae deletion strains, locus YLR403W, strain SFP1, stronger effect = lower value",0.563 (active)
same,normalized growth,"S. cerevisiae deletion strains, locus YML070W, strain DAK1, stronger effect = lower value",0.704
same,normalized growth,"S. cerevisiae deletion strains, locus YMR001C, strain CDC5, stronger effect = lower value",0.88 (active)
same,normalized growth,"S. cerevisiae deletion strains, locus YMR205C, strain PFK2 (second series), stronger effect = lower value",0.719 (active)
same,normalized growth,"S. cerevisiae deletion strains, locus YMR277W, strain FCP1, stronger effect = lower value",0.873 (active)
same,normalized growth,"S. cerevisiae deletion strains, locus YNL006W, strain LST8, stronger effect = lower value",0.894 (active)
same,normalized growth,"S. cerevisiae deletion strains, locus YNL020C, strain ARK1, stronger effect = lower value",0.751
same,normalized growth,"S. cerevisiae deletion strains, locus YNL161W, strain CBK1, stronger effect = lower value",0.893 (active)
same,normalized growth,"S. cerevisiae deletion strains, locus YNL183C, strain NPR1, stronger effect = lower value",0.55 (active)
same,normalized growth,"S. cerevisiae deletion strains, locus YNL207W, strain RIO2, stronger effect = lower value",0.846 (active)
same,normalized growth,"S. cerevisiae deletion strains, locus YNL222W, strain SSU72, stronger effect = lower value",0.902
same,normalized growth,"S. cerevisiae deletion strains, locus YNL307C, strain MCK1 (second series), stronger effect = lower value",0.702
same,normalized growth,"S. cerevisiae deletion strains, locus YOL078W, strain AVO1, stronger effect = lower value",0.866 (active)
same,normalized growth,"S. cerevisiae deletion strains, locus YOL136C, strain PFK27, stronger effect = lower value",0.709
same,normalized growth,"S. cerevisiae deletion strains, locus YOR061W, strain CKA2, stronger effect = lower value",0.792
same,normalized growth,"S. cerevisiae deletion strains, locus YOR119C, strain RIO1, stronger effect = lower value",0.54 (active)
same,normalized growth,"S. cerevisiae deletion strains, locus YOR231W, strain MKK1, stronger effect = lower value",0.647
same,normalized growth,"S. cerevisiae deletion strains, locus YOR329C, strain SCD5, stronger effect = lower value",0.883 (active)
same,normalized growth,"S. cerevisiae deletion strains, locus YPL031C, strain PHO85, stronger effect = lower value",0.533 (active)
same,normalized growth,"S. cerevisiae deletion strains, locus YPL153C, strain RAD53, stronger effect = lower value",0.449 (active)
same,normalized growth,"S. cerevisiae deletion strains, locus YPL204W, strain HRR25, stronger effect = lower value",0.46 (active)
same,normalized growth,"S. cerevisiae deletion strains, locus YPL209C, strain IPL1, stronger effect = lower value",0.893 (active)
same,normalized growth,"S. cerevisiae deletion strains, locus YPL256C, strain CLN2, stronger effect = lower value",0.679 (active)
same,normalized growth,"S. cerevisiae deletion strains, locus YPR025C, strain CCL1, stronger effect = lower value",0.894 (active)
same,normalized growth,"S. cerevisiae deletion strains, locus YPR106W, strain ISR1, stronger effect = lower value",0.903
same,normalized growth,"S. cerevisiae deletion strains, locus YPR111W, strain DBF20, stronger effect = lower value",0.918
same,normalized growth,"S. cerevisiae deletion strains, strain NNK1, stronger effect = lower value",0.871 (active)
same,normalized growth,"S. cerevisiae deletion strains, strain TSCII, stronger effect = lower value",0.86 (active)
COc1ccc(-c2nc(-c3ccc(-c4ccccc4)cc3)cs2)cc1,normalized growth,"S. cerevisiae deletion strains, locus YAL013W, strain DEP1, stronger effect = lower value",1.03
same,normalized growth,"S. cerevisiae deletion strains, locus YBR229C, strain ROT2, stronger effect = lower value",1.01
same,normalized growth,[4],1.03
same,normalized growth,"S. cerevisiae deletion strains, locus YDL134C, strain PPH21, stronger effect = lower value",0.87 (active)
same,normalized growth,"S. cerevisiae deletion strains, locus YDR150W, strain NUM1, stronger effect = lower value",1
same,normalized growth,"S. cerevisiae deletion strains, locus YEL061C, strain CIN8, stronger effect = lower value",0.979
same,normalized growth,"S. cerevisiae deletion strains, locus YGR078C, strain PAC10, stronger effect = lower value",1.02
same,normalized growth,[5],1.08
same,normalized growth,"S. cerevisiae deletion strains, locus YHR087W, strain rtc3, stronger effect = lower value",1
same,normalized growth,"S. cerevisiae deletion strains, locus YJL187C, strain SWE1, stronger effect = lower value",0.968
same,normalized growth,"S. cerevisiae deletion strains, locus YJR043C, strain POL32, stronger effect = lower value",1.03
same,normalized growth,"S. cerevisiae deletion strains, locus YJR075W, strain HOC1, stronger effect = lower value",1.02
same,normalized growth,"S. cerevisiae deletion strains, locus YKL190W, strain CNB1, stronger effect = lower value",0.995
same,normalized growth,"S. cerevisiae deletion strains, locus YLR039C, strain RIC1, stronger effect = lower value",1.02
same,normalized growth,"S. cerevisiae deletion strains, locus YLR058C, strain SHM2 (second series), stronger effect = lower value",1.02
same,normalized growth,"S. cerevisiae deletion strains, locus YLR085C, strain ARP6, stronger effect = lower value",1.02
same,normalized growth,"S. cerevisiae deletion strains, locus YLR262C, strain YPT6, stronger effect = lower value",1.09
same,normalized growth,"S. cerevisiae deletion strains, locus YML094W, strain GIM5, stronger effect = lower value",0.999
same,normalized growth,"S. cerevisiae deletion strains, locus YMR219W, strain ESC1, stronger effect = lower value",1.01
same,normalized growth,"S. cerevisiae deletion strains, locus YMR263W, strain SAP30, stronger effect = lower value",1.01
same,normalized growth,"S. cerevisiae deletion strains, locus YNL153C, strain GIM3, stronger effect = lower value",1.02
same,normalized growth,"S. cerevisiae deletion strains, locus YNL298W, strain CLA4 (second series), stronger effect = lower value",1.09
same,normalized growth,[1],1.01
same,normalized growth,"S. cerevisiae deletion strains, locus YNR030W, strain Alg12, stronger effect = lower value",1.02
same,normalized growth,[2],1.01
same,normalized growth,[3],1
same,normalized growth,"S. cerevisiae deletion strains, locus YPR135W, strain CTF4, stronger effect = lower value",1.14
same,normalized growth,"S. cerevisiae strains, strain wild type, stronger effect = lower value",1
